Source: PubChem BioAssay (several laboratories)
TROY signal inh – blocks TROY-dependent signaling in reporter cells; 360,000 tested, 0.98% active; inhibition, % at 10 µM; Q293 LMP1-TROYcd NF-kB luciferase reporter, 4 h; AID 1347056;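 active = compounds whose plate-normalised and pattern-corrected inhibition of the luciferase reporter signal at the single screening dose is 50% or more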
HSF-1 act – increases HSF-1 driven luciferase reporter signal. NIH3T3-HGL HSF-1 luciferase reporter, MG132, 8 h; 100% = twice DMSO control signal. activation, % at 9 µM. 300,000 tested, 1.7% active. AID 504408;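 active = mean replicate activation of at least 50% with a set share of replicates each reaching 50%; inconclusive = only one of those two conditions met; inactive = mean below 50% and too few replicates reaching it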;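 note: 0% = median of the neutral control wells and 100% = twice that signal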
LGR2 antag – blocks bursicon-induced cAMP signaling via Drosophila LGR2. HEK293 LGR2, CRE-luciferase, bursicon-stimulated, 4 h. inhibition, % at 9.99 µM. 380,000 tested, 0.35% active. AID 720647;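 active = drop in luminescence signal, shown as inhibition above about 50% in the replicate tests, limit read from the data, passing the limit was not always enough; inconclusive = probably only some replicates passing the limit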;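 note: agonist challenge used bursicon conditioned medium at about half maximal strength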
TWEAK-Fn14 inh – blocks TWEAK-Fn14 interaction in a reporter cell assay | TWEAK-stimulated Fn14 reporter cells, luciferase luminescence, 8 h | inhibition, % at 10 µM | 360,000 tested, 2% active | AID 1159606; in the data active = inhibition above about 50%
EBV LMP1 NFkB – reduces LMP1-driven NF-kappaB luciferase signal | AID 504558 | LMP1-induced NF-kappaB luciferase reporter cells, luminescence | 350,000 tested, 0.69% active | inhibition, % at 12.5 µM; in the data active = inhibition above about 41%; inconclusive = no clear call, values can overlap the other calls;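 note: 0% = neutral control wells and 100% = reference inhibitor control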
HSF1 inh – HSF1 inhibition; 300,000 tested, 0.77% active; NIH3T3-HGL HSE-luciferase, MG132-induced, luminescence 8 h; hits give low values; activity change, negative = inhibition, % at 7.5 µM (by protocol);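 active = more than half of replicate wells show activity change below -50%, luminescence cut by over half; inconclusive = some wells, but at most half, below -50%; inactive = no replicate well below -50%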;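 note: luciferase reports HSF-1 transcriptional activity via heat shock element; 0% = median of DMSO wells and -100% = zero luminescence signal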
The depositor's hits bear a star; ? = inconclusive; nt = no result given; ! = a repeat was not active. Rows were chosen to be rich in hits. Some 3.6% of all compounds tested hit in one or more screens of this group.

SMILES	TROY signal inh	HSF-1 act	LGR2 antag	TWEAK-Fn14 inh	EBV LMP1 NFkB	HSF1 inh
COC(=O)[C@H]1[C@H](CO)[C@H]2Cn3c(ccc(-c4ccc(F)cc4)c3=O)[C@@H]1N2Cc1ccccc1	nt	nt	-10	nt	nt	nt
COc1cc2cc(C(=O)N3CC(COS(C)(=O)=O)c4ccc(O)cc43)[nH]c2c(OC)c1OC (stereo unspecified)	72*	nt	nt	108*	90*	nt
C/C(=C\c1ccc(N(C)C)cc1)[N+](=O)[O-]	4	45	96*	46	4	36
C/C=C/c1ccc(C2[C@@H]3CN(C(=O)c4cnccn4)C[C@H]2N3)cc1 (stereo partly specified)	nt	nt	-20	nt	nt	nt
CSCCC(c1nnnn1-c1c(C)cccc1C)N1CCC(n2c(=O)[nH]c3ccccc32)CC1 (stereo unspecified)	36	nt	93*	38	nt	nt
O=c1[nH]c2ccccc2n1C1CCN(C(CCc2ccccc2)c2nnnn2C2CCCCC2)CC1 (stereo unspecified)	53*	nt	94*	69*	nt	nt
COCCCn1c(-c2ccc(OC)cc2)cc(C(=O)NC2CCCCCCC2)c1C	9	14	22	64*	3	0
CCC(=NCC1CCCO1)c1c(O)n(-c2ccccc2C)c(=O)[nH]c1=O (stereo unspecified)	12	3	0	-8	-2	-3
CC1=C2C(=O)C3C(CC=C4CC(O)CCC43C)C2CCC12OC1CC(C)CNC1C2C (stereo unspecified)	3	-9	-4	97*	10	1
CN1C(=O)C(C2c3ccccc3C(=O)N2Cc2ccccc2)C(=O)N(C)C1=O (stereo unspecified)	51*	7	nt	11	-8	-3
CC12CCC(O)CC1CCC1C2CCC2(C)C(C3=CC(=O)OC3)C(O)CC12O (stereo unspecified)	37	nt	77*	53*	-3	nt
O=C1CCCN1C(=O)c1cncc(Br)c1	6	4	nt	12	-6	-4
O=C(Cc1ccccn1)N1CCCCN2[C@H](CO)[C@H](c3ccc(C#Cc4ccccc4)cc3)[C@H]2C1	nt	nt	-1	nt	nt	nt
COC(=O)[C@H]1[C@H](CO)[C@H]2Cn3c(ccc(/C=C/c4ccccc4)c3=O)[C@@H]1N2C(=O)C1CC1	nt	nt	-8	nt	nt	nt
O=C1CNC[C@@H]2[C@@H](c3ccc(Br)cc3)[C@@H](CO)N12	nt	nt	6	nt	nt	nt
O=C1NC(=O)C(=Cc2cccc(OCCOc3ccccc3)c2)C(=O)N1	-12	30	-45	-10	-17	17
O=c1[nH]c2ccccc2n1C1CCN(C(CCc2ccccc2)c2nnnn2Cc2ccccc2)CC1 (stereo unspecified)	71*	nt	99*	94*	nt	nt
Nc1ccccc1C(=O)OCC(=O)c1ccc2c(c1)OCCO2	30	-57	26	16	-28	-57*
O=C(Cc1ccccn1)N1CCCCN2[C@@H](CO)[C@H](c3ccc(-c4ccccc4)cc3)[C@@H]2C1	nt	nt	2	nt	nt	nt
Cc1ccc(OCCOc2cccc(C=C3C(=O)NC(=O)NC3=O)c2)c(C)c1	-70	8	77*	89*	45*	-10
Cc1ccc(N2C(=O)NC(=O)/C(=C\C=C\c3ccco3)C2=O)cc1	2	39	4	17	2	22
CC(=O)c1c(C)n(CC2CCCO2)c2ccc(O)cc12 (stereo unspecified)	12	70*	-4	14	4	27
O=C(O)[C@H]1[C@H](CO)[C@H]2Cn3c(ccc(C4=CCCC4)c3=O)[C@@H]1N2C(=O)Cc1ccccn1	nt	nt	11	nt	nt	nt
CCOC(=O)CC(NC(=O)C(Cc1ccc(N(CCCl)CCCl)cc1)NC(C)=O)C(=O)OCC (stereo unspecified)	-5	1	-26	26	55*	4
COC1CC2C=C(C)C=CC=CC(=O)NC(c3ccccc3)CC=CCCC(O)CC(=O)C2=C1O (stereo unspecified)	50	nt	22	60*	nt	nt
SMILES	TROY signal inh	HSF-1 act	LGR2 antag	TWEAK-Fn14 inh	EBV LMP1 NFkB	HSF1 inh
CN(Cc1cccc(-c2ccncc2)c1)C(=O)Oc1ccccc1Cl	49	nt	nt	75*	nt	nt
O=C(O)[C@@H]1[C@@H](CO)[C@@H]2Cn3c(ccc(-c4ccccc4)c3=O)[C@H]1N2C(=O)C1CCCCC1	nt	nt	-1	nt	nt	nt
Cc1nc2ccccc2n1C1CCN(Cc2nnnn2CCc2ccccc2)CC1	-4	-4	nt	-44	47*	-4
CC(=O)Cc1c[nH]c2ccccc12	nt	-92	nt	nt	nt	-91*
Oc1c(Cl)cccc1Cc1cc(Cl)cc(Cl)c1O	66*	nt	-1	65*	-3	nt
Cc1ccc2c(c1)C1CN(C)CCC1N2C(=O)Nc1cccc(C(F)(F)F)c1 (stereo unspecified)	-6	-77	nt	8	-13	-70*
CCCC[N+]12CCC(CC1)C(C(O)(c1ccccc1)c1ccccc1)C2 (stereo unspecified)	4	-71	-12	11	5	-65*
C[C@]12CC[C@H](O)C[C@H]1CC[C@@H]1[C@@H]2CC[C@]2(C)[C@@H](C3=CC(=O)OC3)CC[C@]12O	49	nt	84*	75*	78*	nt
Cc1cccc(S(=O)(=O)N2[C@@H]3c4ccc(-c5ccccc5)c(=O)n4C[C@H]2[C@H](CO)[C@H]3C(=O)O)c1	nt	nt	-1	nt	nt	nt
Cc1nc2c(=O)n(C)c(=O)nc-2n(C)n1	86*	-95	nt	102*	91*	-94*
Cc1ccc(OC(=O)N(C)C[C@H]2OCc3ccccc3-c3c(n(C)c4ccccc34)C(=O)N([C@H](C)CO)C[C@H]2C)cc1	nt	nt	-1	nt	nt	nt
Oc1c(Br)c(Br)c(Br)c(Br)c1Br	71*	nt	nt	2	7	nt
C=C1C(=O)O[C@@H]2C[C@@H](C)[C@@H]3C4OC4C(=O)[C@@]3(C)[C@@H](O)[C@H]12 (stereo partly specified)	15	29	85*	97*	100*	17
COC(=O)[C@H]1[C@H](CO)[C@H]2Cn3c(ccc(C4=CCCC4)c3=O)[C@@H]1N2Cc1ccccn1	nt	nt	-2	nt	nt	nt
CCC[N+]12CCC(CC1)C(C(O)(c1ccccc1)c1ccccc1)C2 (stereo unspecified)	5	9	-5	2	-2	-4
OCC1OC(n2cnc3cc(Cl)c(Cl)cc32)C(O)C1O (stereo unspecified)	54*	nt	19	21	nt	nt
C=CCN1C(=O)NC(=O)/C(=C/C=C/c2ccccc2)C1=O	-10	38	nt	2	-20	20
O=C(Cc1ccccn1)N1CCCCN2[C@H](CO)[C@H](c3ccc(-c4ccccc4)cc3)[C@@H]2C1	nt	nt	-20	nt	nt	nt
CC(C)[C@]12O[C@H]1[C@@H]1O[C@]13[C@]1(O[C@H]1C[C@H]1C4=C(CC[C@@]13C)C(=O)OC4)[C@@H]2O	nt	-72	nt	nt	nt	-68*
CN(C)Cc1ccccc1OC(=O)N(C)C	-7	30	nt	-2	-9	6
COC(=O)[C@H]1[C@H](CO)[C@H]2Cn3c(ccc(-c4ccccc4)c3=O)[C@@H]1N2CC1CC1	nt	nt	-9	nt	nt	nt
CC12CC[C@H]3[C@@H](CCC4(O)C[C@H](O)CCC34/C=N/NC(=O)Cc3ccccc3)C1(O)CCC2C1=CC(=O)OC1 (stereo partly specified)	7	-3	5	-12	-1	3
